In PubChem BioAssay (NCATS):
Results filed as inconclusive are left out. Values without a mark were called inactive. Calls of active or inactive are those of the source. Calls follow the shape of the dose curve; as a rule, active = well fitted cell-killing curve with a large enough effect; inconclusive = small, poorly fitted or top-dose-only effect, or effect the other way; inactive = no such curve, though single readings can be large or run the other way.

Test: Quantitative High-Throughput drug screen in 47 multiple myeloma cell lines against the NCATS MIPE library collection: Karpas25_ECACC cell viability assay (AID 1918968; also: nearly all actives have a fitted effect of over 35% in size)
Settings: Karpas25 myeloma viability, CellTiter-Glo ATP, 48 h; series mostly up to 45.8 µM; viability (% of control): at the top concentration
Summary of the method: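 qHTS of the MIPE 4.0 collection: 500 myeloma cells/well, 48 h drug exposure at 37C in 5% CO2, then CellTiter-Glo for 5 min at room temperature before luminescence reading.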
Potency is read from the fitted curve at half-maximal effect.

| SMILES | Potency | viability (% of control) [%] |
| --- | --- | --- |
| COc1cc(C(C)=O)ccc1OCCCN1CCC(c2noc3cc(F)ccc23)CC1 | 1.87 µM (active) |  |
| Nc1cccc2c1CN(C1CCC(=O)NC1=O)C2=O (configuration not stated) | 4.81 µM (active) |  |
| CC1=C(C(=O)O)N2C(=O)[C@@H](NC(=O)[C@H](N)C3=CCC=CC3)[C@H]2SC1 |  | 114 |
| O=C1NC(=O)C(c2ccccc2[N+](=O)[O-])=C1Nc1ccc(O)c(Cl)c1 | 13.2 µM (active) |  |
| CN(C)CCc1c[nH]c2ccc(Cn3cncn3)cc12 |  | 113 |
| CC1Cc2ccccc2N1NC(=O)c1ccc(Cl)c(S(N)(=O)=O)c1 (configuration not stated) |  | 81.9 |
| CCN(CC)CCOc1ccc(Cc2ccccc2)cc1 | 14.8 µM (active) |  |
| COc1cc2nc(N3CCN(C(=O)C4CCCO4)CC3)nc(N)c2cc1OC (configuration not stated) |  | 95 |
| CCN(CC)C(=S)SSC(=S)N(CC)CC | 0.001 µM (active) |  |
| Cc1cccc(C#Cc2ccccc2)n1 |  | 114 |
| CC(=O)O[C@H]1C(=O)[C@@]2(C)C([C@H](OC(=O)c3ccccc3)[C@]3(O)C[C@H](OC(=O)[C@H](O)[C@@H](NC(=O)c4ccccc4)c4ccccc4)C(C)=C1C3(C)C)[C@]1(OC(C)=O)CO[C@@H]1C[C@@H]2O (some centres not stated) |  | 54.3 |
| NS(=O)(=O)c1cc(C(=O)O)c(NCc2ccco2)cc1Cl |  | 82.7 |
| Clc1ccc(C(Cn2ccnc2)OCc2ccsc2Cl)c(Cl)c1 (configuration not stated) | 20.9 µM (active) |  |
| C[C@H](Cc1ccc(O)c(O)c1)[C@@H](C)Cc1ccc(O)c(O)c1 | 14.8 µM (active) |  |
| C[C@@H](N)C1CCC(C(=O)Nc2ccncc2)CC1 (some centres not stated) | 26.4 µM (active) |  |
| COc1cc(Nc2c(C#N)cnc3cc(OCCCN4CCN(C)CC4)c(OC)cc23)c(Cl)cc1Cl | 1.05 µM (active) |  |
| NC(=NCc1ccccc1)NC(=O)c1nc(Cl)c(N)nc1N | 2.09 µM (active) |  |
| O=c1oc2cc(O)ccc2s1 | 7.43 µM (active) |  |
| O=C1c2c(O)cc(O)cc2OC(c2ccc(O)c(O)c2)C1O (configuration not stated) |  | 128 |
| Cc1cc2cc3c(C)cc(=O)oc3c(C)c2o1 | 20.9 µM (active) |  |
| CC(C)c1ccc2c(c1)c(SC(C)(C)C)c(CC(C)(C)C(=O)O)n2Cc1ccc(Cl)cc1 | 20.9 µM (active) |  |
| Nc1nc(OCc2ccccc2)c2[nH]cnc2n1 | 16.6 µM (active) |  |
| CC(C)C[C@H](NC(=O)[C@H](Cc1ccccc1)NC(=O)c1cnccn1)B(O)O | 0.0074 µM (active) |  |
| Cc1ccc(NC(=O)c2ccc(CN3CCN(C)CC3)cc2)cc1Nc1nccc(-c2cccnc2)n1 | 23.5 µM (active) |  |
| C=C(c1ccc(C(=O)O)cc1)c1cc2c(cc1C)C(C)(C)CCC2(C)C | 14.8 µM (active) |  |
| O=C1CCc2ccc(OCCCCN3CCN(c4cccc(Cl)c4Cl)CC3)cc2N1 | 16.6 µM (active) |  |

Test: Quantitative High-Throughput drug screen in 47 multiple myeloma cell lines against the NCATS MIPE library collection: KMS27_JCRB cell viability assay (AID 1918970); also: nearly all actives have a fitted effect of over 30% in size
Settings: KMS27 myeloma cells, CellTiter-Glo ATP viability, 48 h; series mostly up to 45.8 µM; viability (% of DMSO): at the top concentration
Summary of the method: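 Luminescent ATP read-out (CellTiter-Glo, 5 min at room temperature) after 48 h compound exposure of 500 KMS27_JCRB cells per well; DMSO wells define full viability and media-only wells zero.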

| SMILES | viability (% of DMSO) | Potency |
| --- | --- | --- |
| Nc1cccc2c1CN(C1CCC(=O)NC1=O)C2=O (configuration not stated) | 120% [at 92.2 µM] |  |
| CC(C)[N+]1(C)[C@@H]2CC[C@H]1CC(OC(=O)C(CO)c1ccccc1)C2 (some centres not stated) |  | 14.8 µM (active) |
| CC1=C(C(=O)O)N2C(=O)[C@@H](NC(=O)[C@H](N)C3=CCC=CC3)[C@H]2SC1 | 101% |  |
| Cn1c(NCCN(CCO)CCCc2ccc([N+](=O)[O-])cc2)cc(=O)n(C)c1=O |  | 26.4 µM (active) |
| O=C1NC(=O)C(c2ccccc2[N+](=O)[O-])=C1Nc1ccc(O)c(Cl)c1 | 96.7% |  |
| CN(C)CCc1c[nH]c2ccc(Cn3cncn3)cc12 |  | 16.6 µM (active) |
| CC1Cc2ccccc2N1NC(=O)c1ccc(Cl)c(S(N)(=O)=O)c1 (configuration not stated) | 90.5% |  |
| Cc1cccc(C#Cc2ccccc2)n1 | 118% |  |
| NS(=O)(=O)c1cc(C(=O)O)c(NCc2ccco2)cc1Cl | 119% |  |
| Clc1ccc(C(Cn2ccnc2)OCc2ccsc2Cl)c(Cl)c1 (configuration not stated) |  | 26.4 µM (active) |
| CN(C)[C@@H](CCOc1cccc2ccccc12)c1ccccc1 | 110% |  |
| CCCS(=O)c1ccc2nc(NC(=O)OC)[nH]c2c1 (configuration not stated) | 110% |  |
| C[C@H](Cc1ccc(O)c(O)c1)[C@@H](C)Cc1ccc(O)c(O)c1 |  | 9.35 µM (active) |
| NC(=NCc1ccccc1)NC(=O)c1nc(Cl)c(N)nc1N |  | 33.2 µM (active) |
| Cc1cc2cc3c(C)cc(=O)oc3c(C)c2o1 |  | 26.4 µM (active) |
| CC(C)c1ccc2c(c1)c(SC(C)(C)C)c(CC(C)(C)C(=O)O)n2Cc1ccc(Cl)cc1 | 120% |  |
| Nc1nc(OCc2ccccc2)c2[nH]cnc2n1 |  | 14.8 µM (active) |
| Nc1nc(Cl)nc2c1ncn2[C@H]1C[C@H](O)[C@@H](CO)O1 |  | 0.296 µM (active) |
| Cc1c(OCC(F)(F)F)ccnc1CS(=O)c1nc2ccccc2[nH]1 (configuration not stated) | 119% |  |
| C=C(c1ccc(C(=O)O)cc1)c1cc2c(cc1C)C(C)(C)CCC2(C)C |  | 0.0418 µM (active) |
| O=C1CCc2ccc(OCCCCN3CCN(c4cccc(Cl)c4Cl)CC3)cc2N1 | 123% |  |

Test: Quantitative High-Throughput drug screen in 47 multiple myeloma cell lines against the NCATS MIPE library collection: KMS12BM_JCRB cell viability assay (AID 1918971); also: nearly all actives have a fitted effect of over 35% in size
Settings: KMS12BM myeloma viability, CellTiter-Glo ATP, 48 h; series mostly up to 45.8 µM; viability, % of DMSO: at the top concentration
Summary of the method: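 Luminescent ATP measurement with CellTiter-Glo gives viability, scaled between DMSO-only wells (100%) and media-only wells (0%). Cells, 500 per well, faced library compounds for 48 hours at 37C.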

| SMILES | viability, % of DMSO [%] | Potency |
| --- | --- | --- |
| CC1=C(C(=O)O)N2C(=O)[C@@H](NC(=O)[C@H](N)C3=CCC=CC3)[C@H]2SC1 | 141 |  |
| CN(C)CCc1c[nH]c2ccc(Cn3cncn3)cc12 | 154 |  |
| CC1Cc2ccccc2N1NC(=O)c1ccc(Cl)c(S(N)(=O)=O)c1 (configuration not stated) | 135 |  |
| CCN(CC)C(=S)SSC(=S)N(CC)CC |  | 0.0093 µM (active) |
| Cc1cccc(C#Cc2ccccc2)n1 |  | 18.7 µM (active) |
| CC(=O)O[C@H]1C(=O)[C@@]2(C)C([C@H](OC(=O)c3ccccc3)[C@]3(O)C[C@H](OC(=O)[C@H](O)[C@@H](NC(=O)c4ccccc4)c4ccccc4)C(C)=C1C3(C)C)[C@]1(OC(C)=O)CO[C@@H]1C[C@@H]2O (some centres not stated) | 82.8 |  |
| NS(=O)(=O)c1cc(C(=O)O)c(NCc2ccco2)cc1Cl | 86.4 |  |
| CCCS(=O)c1ccc2nc(NC(=O)OC)[nH]c2c1 (configuration not stated) |  | 20.9 µM (active) |
| C[C@H](Cc1ccc(O)c(O)c1)[C@@H](C)Cc1ccc(O)c(O)c1 |  | 16.6 µM (active) |
| COc1cc(Nc2c(C#N)cnc3cc(OCCCN4CCN(C)CC4)c(OC)cc23)c(Cl)cc1Cl |  | 14.8 µM (active) |
| NC(=NCc1ccccc1)NC(=O)c1nc(Cl)c(N)nc1N | 175 |  |
| O=c1oc2cc(O)ccc2s1 | 112 |  |
| Cc1cc2cc3c(C)cc(=O)oc3c(C)c2o1 |  | 16.6 µM (active) |
| Cc1ccc(C)c(OCCCC(C)(C)C(=O)O)c1 | 149 |  |
| CC(C)c1ccc2c(c1)c(SC(C)(C)C)c(CC(C)(C)C(=O)O)n2Cc1ccc(Cl)cc1 |  | 20.9 µM (active) |
| Nc1nc(OCc2ccccc2)c2[nH]cnc2n1 | 124 |  |
| CC(C)C[C@H](NC(=O)[C@H](Cc1ccccc1)NC(=O)c1cnccn1)B(O)O |  | 0.0148 µM (active) |
| Nc1nc(Cl)nc2c1ncn2[C@H]1C[C@H](O)[C@@H](CO)O1 |  | 0.0833 µM (active) |
| Cc1c(OCC(F)(F)F)ccnc1CS(=O)c1nc2ccccc2[nH]1 (configuration not stated) | 134 |  |
| O=C1CCc2ccc(OCCCCN3CCN(c4cccc(Cl)c4Cl)CC3)cc2N1 |  | 11.8 µM (active) |
